Inconclusive results are not listed. Entries that show only a call come without a potency. Active and inactive are the calls of the source. Calls follow the shape of the full dose curve.
target: Beta-2 adrenergic receptor (Homo sapiens) (UniProt P07550); assay: Adrenergic beta2 receptor (ADRB2) small molecule agonists, cell-based qHTS assay (AID 1963593); settings: CHO-ADRB2 cells, cAMP HTRF, 30 min; series mostly up to 42.5 µM
Description: National Center for Advancing Translational Sciences [NCATS]
Division of Preclinical Innovation [DPI]
U.S. Environmental Protection Agency [EPA]
National Institutes of Environmental Health Sciences [NIEHS]
National Toxicology Program [NTP]
U.S. Food and Drug Administration [FDA]
Beta adrenergic receptors (Beta-ARs) belong to the G-protein coupled receptor (GPCR) superfamily, includes three subtypes - beta1, beta2, and beta3. Beta1-AR is the predominant receptor subtype expressed in the heart, and beta2-AR is expressed in the kidney, lung, blood vessel and in the heart, and beta3 is found in the adipocytes. Beta1 and 2 ARs couple to Gs protein and elevate cyclic adenosine mono phosphate (cAMP), which activates protein kinase A and leads to the downstream signaling responsible for the physiological actions. Beta-AR agonists or antagonists are the most prescribed therapeutic agents for heart failure and asthma, and these were one of the first target receptors for the rational drug design. Tox21 10K compound library was screened using the cAMP-Gs dynamic assay (Cisbio Bioassays, Shelton, CT) to identify agonists/antagonists of the Gs-coupled human adrenergic, beta2 receptor (ADRB2) in the CHO-ADRB2 cell line (Codex BioSolutions, Inc. Gaithersburg, MD), which stably over-expresses ADRB2. The principle of cAMP-Gs dynamic assay is based on HTRF technology, which facilitates the fluorescence resonance energy transfer (FRET) between donor Europium cryptate and acceptor d2-labeled cAMP. The cAMP generated within cells competes with the red acceptor, d2-labled cAMP, for binding to the monoclonal anti-cAMP-cryptate (Europium donor). An increase in intracellular cAMP leads to the disruption of FRET signal, and the signal is inversely proportional to the cAMP concentration. Isoproterenol HCl (Sigma-Aldrich, St. Louis, MO) was used as a positive control in the screening.
Tox21 Assay Protocol Summary:
CHO-ADRB2 cells were dispensed at 1,000/well in 4uL assay medium into white/solid 1536-well plates (Greiner Bio-One North America Inc., Monroe, NC) using a Multidrop Combi dispenser (ThermoFisher Scientific, Waltham, MA). The assay plates were incubated at 37C and 5% CO2 for an overnight (18-20hr). Then positive control and test compounds dissolved in DMSO were transferred to the assay plates at 23nL using a Pintool station (Wako, San Diego, CA). Following the compound and positive control transfer, 1uL stimulation mix containing 100uM IBMX and 25uM Ro-20-1724 was added to each well of the assay plates using BioRAPTR Flying Reagent Dispenser (FRD, Beckman Coulter, Brea, CA). The assay plates were incubated at room temperature for 0.5hr. Then 2.5ul each d2-labled cAMP and anti-cAMP-cryptate solutions were added separately to each well of the assay plates using an FRD and the assay plates were incubated at room temperature for 1hr.

Chain of Beta-2 adrenergic receptor (Homo sapiens) (P07550 whole entry, looked up): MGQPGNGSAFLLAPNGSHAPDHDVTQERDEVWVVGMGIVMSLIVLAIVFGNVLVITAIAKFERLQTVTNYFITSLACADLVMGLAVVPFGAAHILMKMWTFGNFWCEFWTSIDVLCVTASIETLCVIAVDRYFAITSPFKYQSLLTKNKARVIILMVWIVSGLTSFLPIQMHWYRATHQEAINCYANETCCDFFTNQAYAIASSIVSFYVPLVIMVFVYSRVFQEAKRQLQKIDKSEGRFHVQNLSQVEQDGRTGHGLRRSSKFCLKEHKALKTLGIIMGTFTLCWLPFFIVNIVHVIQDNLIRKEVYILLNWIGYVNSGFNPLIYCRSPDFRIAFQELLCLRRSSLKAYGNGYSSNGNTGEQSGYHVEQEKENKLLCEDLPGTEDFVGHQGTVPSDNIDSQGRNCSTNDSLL

| Compound | Potency | activation |
| --- | --- | --- |
| CCCCCCCCCCCCCCCCOP(=O)([O-])OCC[N+](C)(C)C | inactive | – |
| CC(=O)OC[C@H]1O[C@@H](n2ncc(=O)[nH]c2=O)[C@H](OC(C)=O)[C@@H]1OC(C)=O | inactive | – |
| Cc1[nH]cnc1CN1CCc2c(c3ccccc3n2C)C1=O | inactive | – |
| O=c1[nH]sc2cc(Cl)ccc12 | inactive | – |
| NCCOCCOCCN | inactive | – |
| Nc1c(Cl)cc(Cl)cc1Cl | inactive | – |
| CCOc1ccccc1O | inactive | – |
| COc1c(C)c2c(c(O)c1C/C=C(\C)CCC(=O)OCCN1CCOCC1)C(=O)OC2 | inactive | – |
| CCOC(=O)c1c(N)sc2c1CCN(Cc1ccccc1)C2 | inactive | – |
| CC(C)(Oc1ccc(Cl)cc1)C(=O)OCCCOC(=O)C(C)(C)Oc1ccc(Cl)cc1 | inactive | – |
| O=C1c2ccccc2C(=O)N1CO | inactive | – |
| O=C1OCCN1/N=C/c1ccc([N+](=O)[O-])o1 | inactive | – |
| CC(C)SCc1ccco1 | inactive | – |
| COCCc1ccccn1 | inactive | – |
| CCCCCCOc1ccc(N)cc1 | inactive | – |
| CCCCCCCCCCCCCOP(=O)(O)O | inactive | – |
| C=COCC(C)C | inactive | – |
| CCOC(=O)C(=O)OCC | inactive | – |
| CCc1nnc(NS(=O)(=O)c2ccc(N)cc2)s1 | inactive | – |
| COCCCCCCCCOCCC[Si](C)(O[Si](C)(C)C)O[Si](C)(C)C | inactive | – |

| Compound | Potency | activation |
| --- | --- | --- |
| CCCCCCCCCC[N+](C)(C)[O-] | inactive | – |
| O=C(Cn1ccnc1[N+](=O)[O-])NCCO | inactive | – |
| CC/C=C\CCOC(=O)c1ccccc1O | inactive | – |
| CCN[C@@H]1C[C@H](N)[C@@H](OC2OC(CN)=CCC2N)[C@H](O)[C@H]1O[C@H]1OC[C@](C)(O)[C@H](NC)[C@H]1O (stereo not given in full) | – | 7.07% [at 0.349 µM] (inactive) |
| CCCCC(=O)OCC(=O)[C@H]1[C@H](C)C[C@H]2[C@@H]3C[C@H](F)C4=CC(=O)C=C[C@]4(C)[C@@]3(F)[C@@H](O)C[C@@]21C | inactive | – |
| Cc1cc(O)c2c(c1)C(=O)c1cccc(O)c1C2=O | inactive | – |
| O=C(O)c1cc(Cl)cc([N+](=O)[O-])c1Cl | inactive | – |
| CCCCCCCCCCCC(=O)NCCCN(C)C | inactive | – |
| C=C(C)CCCC | inactive | – |
| CC(CN(C)C)C(C)(O)Cc1ccc(Cl)cc1 (stereo not given) | inactive | – |
| CCCCC1CCCCC(=O)O1 (stereo not given) | inactive | – |
| O=C(O)CCNC(=O)c1ccccc1 | inactive | – |
| CCCCCCCCCCCCCc1ccccc1 | inactive | – |
| CCCC1CCC(=O)O1 (stereo not given) | inactive | – |
| OCCCO | inactive | – |
| NC(=O)Nc1ccc(Cl)c(Cl)c1 | inactive | – |
| CC(CC(C#N)(c1ccccc1)C(C)C)N(C)C (stereo not given) | inactive | – |
| COc1cc2c3cc1Oc1cc(ccc1O)C[C@@H]1c4c(cc(OC)c(O)c4Oc4ccc(cc4)C[C@@H]3N(C)CC2)CC[N+]1(C)C | inactive | – |
| CCCCC(=O)O[C@]1(C(=O)CO)CC[C@H]2[C@@H]3CCC4=CC(=O)CC[C@]4(C)[C@H]3[C@@H](O)C[C@@]21C | inactive | – |
| C[Si](NC1CCCCC1)(NC1CCCCC1)NC1CCCCC1 | inactive | – |
